Test [1] is described as follows: qHTS Validation Assay to Find Inhibitors of Chronic Active B-Cell Receptor Signaling (AID 485345; active = well fitted curve in the direction sought with a large enough effect in the main read-out, with a control signal flat, not every such curve was filed as active; note: potency is the fitted concentration of half-maximal effect). Put shortly: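 TMD8 ABC-DLBCL cells with dox-inducible green luciferase–IκBα fusion and red native luciferase; compounds 46 uM–3 nM, 4 h at 37C with doxycycline in 0.5% FBS IMDM. Green/red ratio normalized to basal and 10 uM MG-132.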
A general note: In qHTS, concentration-response curves come from the screen itself.

The target of test [2] is Beta-2 adrenergic receptor (Homo sapiens) (UniProt P07550). The test can be described thus: qHTS validation assay of beta-arrestin-biased ligands of beta2-adrenergic receptor (AID 485366). Put shortly:
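Compound series up to 46 microM applied to beta2-AR/beta-arrestin Tango cells, 18 hr, 37 degrees C, 5% CO2. Read-out: tTA-driven luciferase luminescence, converted to %Activity; concentration-response curves assigned curve classes.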

A short description of test [3]: Quantitative high throughput screen for delayed death inhibitors of the malarial parasite plastid, 96 hour incubation (AID 488745). Note: nearly all actives have a fitted effect of over 70% in size. Note: potency is the fitted concentration of half-maximal effect. Put shortly: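 Readout is firefly luciferase luminescence from an integrated reporter in P. falciparum; lower signal marks inhibited growth. Cultures at 2% hematocrit and 0.1% parasitemia were treated with compound across two generations (96 h, 37 C, 5% CO2).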

Test [4] is described as follows: Quantitative high throughput screen for delayed death inhibitors of the malarial parasite plastid, 48 hour incubation (AID 488752). Note: nearly all actives have a fitted effect of over 65% in size. Note: potency is the fitted concentration of half-maximal effect. An outline of the steps: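 First, compound was pinned into RPMI 1640 medium containing 0.5% Albumax. Next, reporter-parasite-infected erythrocytes were added to 2% hematocrit and 0.1% parasitemia. After 48 h at 37 C under 5% CO2, luciferase detection reagent was added and luminescence read.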

Test [5] addresses Thioredoxin reductase 1, cytoplasmic (Rattus norvegicus) (UniProt O89049). The test can be described thus: qHTS Assay for Substrates of Mammalian Selenoprotein Thioredoxin Reductase 1 (TrxR1) (AID 488772).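 Note: series mostly up to about 57 µM; a drop in NADPH fluorescence below the no-compound background marks a TrxR1 substrate.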 An outline of the steps:
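In this dual-purpose format, potential substrates are identified from the first fluorescence read after selenite addition, not from the 8-minute delta. Rat enzyme is preincubated with NADPH and then with compound at ~22 deg C.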

Test [6] deals with Flap endonuclease 1 (Homo sapiens) (UniProt P39748). Put plainly: qHTS Validation Assay for the Inhibitors of Human Flap endonuclease 1 (FEN1) (AID 488816). Note: potency is the fitted concentration of half-maximal effect. Put shortly:
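Steps: add FEN1 (10 nM reagent) or buffer only; pin compounds; hold 15 min at room temperature; start with substrate, 50 nM final; read at 0 and 15 min; correct, normalize and fit a four-parameter Hill curve.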

The target in test [7] is M-phase phosphoprotein 8 (Homo sapiens) (UniProt Q99549). Put plainly: qHTS Validation Assay for Inhibitors for MPP8 Chromodomain Interactions with Methylated Histone Tails (AID 488949).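 Note: AlphaScreen signal from MPP8 chromodomain bound to biotinylated H3K9me3 peptide; top concentration of the series differs between compounds; nearly all actives have a fitted effect of over 55% in size.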 An outline of the steps: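 Disruption of the preformed MPP8–trimethyl-H3K9 peptide complex (both 50 nM, 30 min, RT) is measured after 30 min compound exposure, using AlphaScreen proximity beads; aurintricarboxylic acid titration serves as plate control.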
M-phase phosphoprotein 8 (Homo sapiens), sequence (Q99549 whole entry, looked up): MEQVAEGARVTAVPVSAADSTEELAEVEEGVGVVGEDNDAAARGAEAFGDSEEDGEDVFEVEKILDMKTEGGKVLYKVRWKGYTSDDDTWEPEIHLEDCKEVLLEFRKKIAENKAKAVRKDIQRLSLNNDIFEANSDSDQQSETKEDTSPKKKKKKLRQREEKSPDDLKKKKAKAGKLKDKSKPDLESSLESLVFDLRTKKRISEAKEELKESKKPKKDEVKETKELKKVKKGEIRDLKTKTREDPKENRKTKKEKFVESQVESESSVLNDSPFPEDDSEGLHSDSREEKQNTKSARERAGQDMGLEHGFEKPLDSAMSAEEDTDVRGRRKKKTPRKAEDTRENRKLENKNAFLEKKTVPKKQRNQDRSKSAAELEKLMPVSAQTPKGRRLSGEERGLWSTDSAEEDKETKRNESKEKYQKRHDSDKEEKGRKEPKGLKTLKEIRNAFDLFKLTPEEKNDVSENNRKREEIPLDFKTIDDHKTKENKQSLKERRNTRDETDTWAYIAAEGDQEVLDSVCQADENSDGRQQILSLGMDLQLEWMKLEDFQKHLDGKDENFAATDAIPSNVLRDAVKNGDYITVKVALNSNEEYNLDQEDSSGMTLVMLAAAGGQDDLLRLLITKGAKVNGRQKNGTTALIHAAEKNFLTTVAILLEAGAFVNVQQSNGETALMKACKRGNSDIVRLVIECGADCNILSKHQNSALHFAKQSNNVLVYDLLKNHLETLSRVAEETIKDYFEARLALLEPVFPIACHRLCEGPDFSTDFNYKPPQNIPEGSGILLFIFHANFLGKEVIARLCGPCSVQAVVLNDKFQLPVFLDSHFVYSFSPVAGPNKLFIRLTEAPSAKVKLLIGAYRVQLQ

Test [8] has as its target Chromobox protein homolog 1 (Homo sapiens) (UniProt P83916). Put plainly: qHTS Validation Assay for Inhibitors of HP1-beta Chromodomain Interactions with Methylated Histone Tails (AID 488953).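 Note: loss of AlphaScreen luminescence from HP1-beta binding biotinylated H3K9me3 peptide; series mostly up to about 110 µM; nearly all actives have a fitted effect of over 50% in size.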 Put shortly:
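Disruption of preformed HP1-beta:H3K9me3 peptide complexes (both 50 nM, PBS pH 7.4 with 0.01% Tween-20) is measured by AlphaScreen after 30 min compound exposure at room temperature, using streptavidin donor and nickel chelate acceptor beads at 10 ug/mL final.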

For test [9], the target named is Thioredoxin reductase 1, cytoplasmic (Rattus norvegicus) (UniProt O89049). The test can be described thus: qHTS Assay for Inhibitors of Mammalian Selenoprotein Thioredoxin Reductase 1 (TrxR1) (AID 488773).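 Note: drop in NADPH fluorescence over an 8 min run after selenite addition; series mostly up to about 57 µM; nearly all actives have a fitted effect of over 40% in size.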 The note with it: Potency: inhibition. An outline of the steps:
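Inhibition is scored from the loss of NADPH fluorescence between first and last reads of an 8-min kinetic run. Selenite (400 uM) was the substrate, added after 15 min compound preincubation at room temperature.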

Test [10] addresses ATP-dependent 6-phosphofructokinase (Trypanosoma brucei brucei) (UniProt O15648). The test can be described thus: qHTS Validation Assay to Find Inhibitors of T. brucei phosphofructokinase (AID 485368). An outline of the steps: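 qHTS format, up to 57 uM. PFK 1.25 nM; F6P 0.5 mM; ATP 0.1 mM; 5 mM MgCl2, 0.01% Tween20, 0.1% BSA; 0.1 M TEA pH 8.0; 45 min RT; ADP-Glo readout; no-enzyme control = full inhibition.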

Inconclusive results are not listed. The source made the active and inactive calls. Unless noted, calls come from the whole dose curve; as a rule, active = well fitted curve in the direction sought with a large enough effect; inconclusive = small, poorly fitted or top-dose-only effect, or another doubt; inactive = no such curve, though single readings can be large; an effect the other way counts as inactive or inconclusive.

Chromobox protein homolog 1 (Homo sapiens), sequence (P83916 whole entry, looked up): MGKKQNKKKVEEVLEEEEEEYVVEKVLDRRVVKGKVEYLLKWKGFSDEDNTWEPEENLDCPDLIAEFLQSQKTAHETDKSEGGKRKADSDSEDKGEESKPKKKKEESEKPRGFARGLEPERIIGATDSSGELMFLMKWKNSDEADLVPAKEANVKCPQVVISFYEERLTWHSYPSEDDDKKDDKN
Thioredoxin reductase 1, cytoplasmic (Rattus norvegicus), sequence (O89049 whole entry, looked up): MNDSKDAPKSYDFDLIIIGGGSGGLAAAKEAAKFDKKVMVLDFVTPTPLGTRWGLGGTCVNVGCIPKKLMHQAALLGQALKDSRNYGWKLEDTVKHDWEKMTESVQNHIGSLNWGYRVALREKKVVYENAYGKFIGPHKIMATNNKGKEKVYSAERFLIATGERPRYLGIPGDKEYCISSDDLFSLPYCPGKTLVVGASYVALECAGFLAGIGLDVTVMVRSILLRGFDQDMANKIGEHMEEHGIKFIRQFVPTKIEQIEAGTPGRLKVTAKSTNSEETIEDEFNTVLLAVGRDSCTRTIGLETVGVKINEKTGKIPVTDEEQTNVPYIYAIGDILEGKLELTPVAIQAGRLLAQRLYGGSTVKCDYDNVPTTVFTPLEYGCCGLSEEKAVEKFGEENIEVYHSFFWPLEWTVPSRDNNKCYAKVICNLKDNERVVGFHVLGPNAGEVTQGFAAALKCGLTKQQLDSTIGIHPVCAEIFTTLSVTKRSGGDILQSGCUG
Flap endonuclease 1 (Homo sapiens), sequence (P39748 whole entry, looked up): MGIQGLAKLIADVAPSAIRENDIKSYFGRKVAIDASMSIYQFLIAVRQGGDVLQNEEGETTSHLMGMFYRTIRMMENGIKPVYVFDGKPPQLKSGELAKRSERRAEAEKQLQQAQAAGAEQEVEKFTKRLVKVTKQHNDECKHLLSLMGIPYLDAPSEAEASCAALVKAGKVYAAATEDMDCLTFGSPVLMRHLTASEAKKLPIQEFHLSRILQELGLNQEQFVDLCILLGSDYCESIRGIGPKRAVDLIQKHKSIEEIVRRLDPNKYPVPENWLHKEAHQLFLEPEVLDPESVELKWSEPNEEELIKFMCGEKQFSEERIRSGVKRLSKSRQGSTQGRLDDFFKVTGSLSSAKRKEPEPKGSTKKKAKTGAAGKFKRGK
Beta-2 adrenergic receptor (Homo sapiens), sequence (P07550 whole entry, looked up): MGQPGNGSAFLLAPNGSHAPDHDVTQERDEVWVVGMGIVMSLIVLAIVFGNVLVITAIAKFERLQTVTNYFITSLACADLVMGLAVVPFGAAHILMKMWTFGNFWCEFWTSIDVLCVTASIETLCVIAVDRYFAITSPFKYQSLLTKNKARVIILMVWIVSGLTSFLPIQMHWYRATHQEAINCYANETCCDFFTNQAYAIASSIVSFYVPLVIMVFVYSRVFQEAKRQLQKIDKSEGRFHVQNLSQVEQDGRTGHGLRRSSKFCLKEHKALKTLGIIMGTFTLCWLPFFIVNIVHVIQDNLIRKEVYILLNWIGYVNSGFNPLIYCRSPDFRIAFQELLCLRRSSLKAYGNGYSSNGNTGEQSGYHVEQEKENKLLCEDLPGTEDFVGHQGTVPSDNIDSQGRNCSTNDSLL
ATP-dependent 6-phosphofructokinase (Trypanosoma brucei brucei), sequence (O15648 whole entry, looked up): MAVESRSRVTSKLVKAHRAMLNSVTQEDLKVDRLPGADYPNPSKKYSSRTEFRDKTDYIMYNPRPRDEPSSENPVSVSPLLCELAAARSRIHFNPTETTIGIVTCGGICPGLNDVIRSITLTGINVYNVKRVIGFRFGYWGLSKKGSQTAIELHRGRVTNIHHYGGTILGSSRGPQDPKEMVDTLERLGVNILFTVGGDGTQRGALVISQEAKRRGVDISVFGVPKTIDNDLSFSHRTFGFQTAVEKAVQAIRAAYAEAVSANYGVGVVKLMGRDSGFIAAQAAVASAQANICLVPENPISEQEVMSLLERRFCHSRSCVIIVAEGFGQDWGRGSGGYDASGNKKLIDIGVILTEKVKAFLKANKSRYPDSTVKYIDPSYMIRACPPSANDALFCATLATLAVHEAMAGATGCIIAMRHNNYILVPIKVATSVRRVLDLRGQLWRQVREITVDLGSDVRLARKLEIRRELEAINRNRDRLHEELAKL

For the molecule `Nc1ccn([C@H]2CC[C@@H](CO)O2)c(=O)n1`, the Potency entry in [1], in [3], in [4], in test [6], in test [7] and in test [8] was “inactive” throughout. In addition, the molecule was classed as inactive in [2] and in test [5].
Consider `O=C(c1ccc(OCCN2CCCCC2)cc1)c1c(-c2ccc(O)cc2)sc2cc(O)ccc12`, for which, in test [1], the Potency is 20.6 µM (active). The result in test [2] and in test [5] was inactive. The Potency entry in test [9] and in [6] was “inactive” each time.
Consider `O=C(c1ccc(F)cc1)C1CCN(CCn2c(=O)[nH]c3ccccc3c2=O)CC1`, for which the Potency entry in [1], in test [9], in [6], in test [7] and in [8] was “inactive” throughout. Further, the result in [2] and in test [5] was inactive.
Take `Cn1c(=O)c2c(ncn2C)n(C)c1=O`: the Potency entry in test [1], in test [3], in [4], in test [9] and in test [7] was “inactive” throughout. Besides, the molecule was called inactive in [2] and in test [5].
For `COc1cc2nc(N(C)CCCNC(=O)C3CCCO3)nc(N)c2cc1OC` (centres undefined), the Potency result in test [1], in test [9] and in [6] was “inactive” in each case. The molecule was called inactive in test [2] and in test [5].
With `Cc1cc(C(C)(C)C)cc(C)c1CC1=NCCN1`, the Potency entry in test [1], in [3], in test [4] and in [6] was “inactive” throughout. For the same molecule, the call in test [2] and in [5] was inactive.
With `CC[N+](CC)(CC)CCOc1cccc(OCC[N+](CC)(CC)CC)c1OCC[N+](CC)(CC)CC`, the Potency result in [1], in test [4] and in test [6] was “inactive” each time. In addition, the result in [2] and in test [5] was inactive.
For `O=C(C1CCCCC1)N1CC(=O)N2CCc3ccccc3C2C1` (centres undefined), the Potency result in test [1], in [3], in test [4], in [9], in test [6] and in test [8] was “inactive” throughout. The molecule was classed as inactive in test [2] and in test [5].
As to `Nc1c2c(nc3ccccc13)CCCC2`, the Potency entry in test [1], in test [10], in test [9] and in [6] was “inactive” throughout.
Regarding `CN1CCN(C2=Nc3cc(Cl)ccc3Nc3ccccc32)CC1`, the Potency entry in test [1] and in test [9] was “inactive” in each case. The outcome in test [2] was inactive.
For the molecule `Cc1cn([C@H]2C=C[C@@H](CO)O2)c(=O)[nH]c1=O`, the Potency entry in test [1], in test [4], in test [9] and in [6] was “inactive” throughout. Further, the molecule was called inactive in [2] and in [5].
As to `CC1COc2c(N3CCN(C)CC3)c(F)cc3c(=O)c(C(=O)O)cn1c23` (centres undefined), the Potency entry in test [1], in test [3], in [4], in [9], in test [7] and in test [8] was “inactive” in each case. The result in test [2] and in test [5] was inactive.
Take `CN(C)c1nc(N(C)C)nc(N(C)C)n1`: the Potency entry in test [1], in test [4], in test [9] and in test [6] was “inactive” in each case. In addition, the call in test [2] and in [5] was inactive.
Turning to `C[C@H]1c2cccc(O)c2C(O)=C2C(=O)[C@]3(O)C(O)=C(C(N)=O)C(=O)[C@@H](N(C)C)[C@@H]3[C@@H](O)[C@@H]21`, the Potency entry in test [1] and in test [9] was “inactive” each time. In addition, the result in test [2] and in test [5] was inactive. Moreover, the Potency in [6] was 23.8 µM (active).
`Cc1cn([C@H]2C[C@H](N=[N+]=[N-])[C@@H](CO)O2)c(=O)[nH]c1=O`: the Potency entry in [1], in [9], in [6] and in [7] was “inactive” each time. Further, the call in test [2] and in test [5] was inactive.
In the case of `O=c1[nH]cc(F)c(=O)[nH]1`, the Potency result in test [1], in [9], in test [7] and in test [8] was “inactive” in each case. For the same molecule, the result in [2] and in test [5] was inactive.
As for `NC(=O)NO`, the Potency result in [1], in test [3], in [4], in [9], in [6] and in [7] was “inactive” in each case. The Potency result in test [8] is “inactive”. Also, the call in [2] was inactive.
Take `CCc1cccc2c3c([nH]c12)C(CC)(CC(=O)O)OCC3` (centres undefined): the Potency entry in [1], in test [3], in [4], in [9], in test [6] and in [8] was “inactive” throughout. In addition, the result in test [2] and in test [5] was inactive.
`COc1cc2nc(N3CCN(C(=O)c4ccco4)CC3)nc(N)c2cc1OC`: the Potency result in [1], in test [9] and in test [8] was “inactive” each time. Moreover, the result in [2] and in test [5] was inactive.
`Clc1ccc(C(c2ccccc2Cl)C(Cl)Cl)cc1` (centres undefined): the Potency entry in test [1], in test [3], in test [4], in [6] and in test [7] was “inactive” in each case. Also, the call in test [2] and in [5] was inactive.
As for `Nc1nc2c(ncn2COC(CO)CO)c(=O)[nH]1`, the Potency entry in test [1], in test [3], in test [4], in test [9] and in test [7] was “inactive” in each case. Moreover, the call in test [2] and in [5] was inactive.
Consider `Clc1ccc2nsnc2c1NC1=NCCN1`, for which the Potency entry in test [1], in test [9], in test [6] and in test [7] was “inactive” each time. For the same molecule, the call in [2] and in [5] was inactive.
`CCOC(=O)Nc1ccc(NCc2ccc(F)cc2)nc1N`: the molecule was classed as inactive in test [2] and in test [5].
As to `CCCNCC(O)COc1ccccc1C(=O)CCc1ccccc1` (centres undefined), the result in test [2] and in test [5] was inactive. The Potency was 2.62 µM (active) in [3] and 2.33 µM (active) in [4]. Besides, the Potency entry in test [9] and in test [6] was “inactive” throughout.
